# IkB sig inh = IkB Signaling. ABC-DLBCL IkBa-CBG/CBR dual luciferase ratio, 4 h; response scale: scaled: untreated 0%, proteasome inhibitor 100%. Potency, µM (doses to about 57.1 µM), without a hit: top-dose IkBa stabilization activation. actives 0.04% (n = 110,000). AID 445, 2006; active = well fitted curve in the direction sought with a large enough effect in the signal ratio, not every such curve was filed as active; inconclusive = small, poorly fitted or top-dose-only effect, or a change in a side signal; the % refers to the signal ratio;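 note: the direction sought is a rising ratio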
#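 Luminescence ratio of IκBα-fused green versus native red beetle luciferase in OCI-Ly3 cells, 4 h post-doxycycline with compound; red signal alone, scaled from basal (0%) to zero light (-100%), flagged nonspecific or cytotoxic effects.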
# FLuc inh = qHTS Assay for Inhibitors of Firefly Luciferase | Luciferin 4-monooxygenase (Photinus pyralis), P08659 | Potency, µM (series often up to 57.1 µM), for inactives: at the highest dose activity change, negative = inhibition, usual class: inhibitors | purified firefly luciferase, luminescence, 8 min | actives 2.2% (n = 72,000); note: % is set by controls: 0 for no effect and ±100 for the full control effect; nearly all actives have a fitted effect of over 40% in size
#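 Here, luciferase activity is measured as luminescence following an 8 min room-temperature reaction at 10 uM ATP, pH 7.2. Every library sample is titrated.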
# p53ts 32C tox = qHTS Screen for Compounds that Selectively Target Cancer Cells with p53 Mutations: Cytotoxicity of p53ts Cells at the Permissive Temperature; Potency, µM (highest dose often 46.1 µM), for the others: at the top dose activity change, negative = cytotoxicity, most hits filed as cytotoxic; H1299-p53A138V at 32C, ATP luminescence viability, 24 h; actives 0.93% (n = 130,000);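 note: 0% = DMSO and -100% = full killing by reference compound; nearly all actives have a fitted effect of over 55% in size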
#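 ATP-content luminescence (ATPlite) read-out after 24 h compound exposure at 32C in H1299-p53A138V cells (600/well). Tested up to 46 uM. Normalized to DMSO (0%) and 100 uM tamoxifen (100% killing); Hill-fit AC50.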
# p53ts 39C tox = qHTS Screen for Compounds that Selectively Target Cancer Cells with p53 Mutations: Cytotoxicity of p53ts Cells at the Nonpermissive Temperature | Potency, µM (doses to about 46.1 µM), inactives show at the top dose activity change, negative = cell killing, actives largely listed as cytotoxic | H1299-p53A138V viability at 39C, ATP luminescence, 24 h | actives 1.5% (n = 130,000); note: % is set by controls: 0 for no effect and ±100 for the full control effect; nearly all actives have a fitted effect of over 55% in size
# Caspase-7 inhib = qHTS Assay for Allosteric/Competitive Inhibitors of Caspase-7 | P55210 | actives 0.02% (n = 75,000) | recombinant caspase-7, Ac-DEVD-AFC fluorescence rate | Potency, µM (doses to about 57.5 µM), inactives show at the top dose activity change, negative = inhibition, hits mostly inhibitors; active = well fitted inhibition curve with a large enough effect in the main read-out, with a control signal flat, not every such curve was filed as active; inconclusive = small, poorly fitted or top-dose-only effect, or a change in a side signal; note: % of control where 0% means no effect
# Caspase-1 inhib = qHTS Assay for Allosteric/Competitive Inhibitors of Caspase-1; P29466; Caspase-1 enzyme, Ac-WEHD-AFC fluorogenic rate; Potency, µM (highest dose often 57.5 µM), inactives show at the top dose activity change, negative = inhibition, usual class: inhibitors; actives 0.03% (n = 75,000); AID 900, 2007;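 note: plate controls were vehicle for no effect and no substrate for full effect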
# Numbers without * were called inactive; ? = inconclusive; / = not tested or not shown; ! = a repeat was not active; [ ] = remark or other dose. Hits are enriched below; roughly 2.5% of the tested compounds scored in any of these assays. Unless noted, calls come from the whole dose curve; as a rule, active = well fitted curve in the direction sought with a large enough effect; inconclusive = small, poorly fitted or top-dose-only effect, or another doubt; inactive = no such curve, though single readings can be large; an effect the other way counts as inactive or inconclusive. Potency is the fitted concentration of half-maximal effect.
SMILES,IkB sig inh,FLuc inh,p53ts 32C tox,p53ts 39C tox,Caspase-7 inhib,Caspase-1 inhib
COc1ccc(C(=O)Oc2ccc(C(C)=O)cc2)c(OC)c1,-1%,16µM*,-1%,-12%,5%,1%
O=c1ccc2ccc(O)cc2o1,/,/,-3%,6%,?,/
COc1ccc(S(=O)(=O)N2CCN(CC(=O)Nc3cccc(F)c3)CC2)cc1,3%,-1%,-2%,2%,0%,-1%
COCCNC(=O)c1cc(-c2ccc3c(c2)OCO3)on1,2%,13µM*,?,?,0%,1%
COC(=O)C1=C(C)NC(C)=C([N+](=O)[O-])[C@@H]1c1ccccc1C(F)(F)F,?,4µM*,12%,-6%,-2%,-4%
CN1[C@@H]2CC[C@H]1CC(OC(c1ccccc1)c1ccccc1)C2 (some centres not stated),0%[11.4 µM],4%[11.4 µM],1%[9.22 µM],2%[9.22 µM],-1%[11.5 µM],1%[11.5 µM]
COC(=O)c1sccc1S(=O)(=O)N(CC(=O)NCc1ccc(C)cc1)c1ccc(Cl)cc1,-1%,/,3%,-11%,/,/
O=C(Nc1ccccc1)c1cccc(N2C(=O)CCC2=O)c1,2%,-2%,5%,17%,-1%,1%
CSc1ccc2c(c1)C(N1CCN(C)CC1)Cc1ccccc1S2 (configuration not stated),/,/,-9%,?,-2%,1%
Cc1ccc2nc(Nc3ccc(C)c(F)c3)c3nncn3c2c1,-1%,/,9%,?,/,/
CCOc1ccc(NC(=O)c2nn(C)cc2Br)cc1,/,10µM*,/,/,/,/
Cc1ccc(C(=O)Nc2nc3ccc(S(C)(=O)=O)cc3s2)s1,-2%,3.2µM*,10µM*,13µM*,1%,-5%
Cc1ccc(NC(=O)Nc2cccc(C)n2)cc1,12%,/,13µM*,16µM*,/,/
Cc1nnc(NC(=O)C2(c3ccccc3)CCOCC2)s1,3%,-1%,-2%,6%,-6%,-4%
Cc1ccc2cc3cc(C(=O)N4CCCCC4C)oc3nc2c1 (configuration not stated),1%,13µM*,13µM*,?,-3%,2%
Cc1ccc(S(=O)(=O)Nc2cccc(-c3ccc(N4CCC(C)CC4)nn3)c2)s1,?,/,13µM*,4µM*,/,/
COCCNC(=O)c1ccccc1-c1nc(-c2ccccc2OC)no1,8%,-10%,-12%,-4%,-5%,2%
C[C@@]12C(=O)OC(=O)[C@@]1(C)[C@H]1CC[C@@H]2O1,4µM*!,-2%[11.4 µM],149%,83%,1%,4%
Cc1csc(SCC(=O)c2cc(C)n(Cc3cccs3)c2C)n1,?,4µM*,13µM*,13µM*,-5%,-1%
Cc1ccccc1CCNC(=O)c1cc2ccccn2n1,?,/,?,10µM*,/,/
OC1c2ccccc2-c2nc3ccccc3cc21 (configuration not stated),/,/,?,10µM*,-3%,-1%
COc1cccc2[nH]c(-c3ccccn3)nc12,2%[11.4 µM],3.2µM*,?,?,0%[11.5 µM],0%[11.5 µM]
Cc1cccc(CNc2ccnc(-c3cccc(NS(C)(=O)=O)c3)n2)c1,0%[11.4 µM],-1%[2.29 µM],-14%,7%,-1%,0%
Cc1ccc(CCNC(=O)C2CCCN(c3nnc(C)c4c(C)n(-c5ccccc5)nc34)C2)cc1 (configuration not stated),?,/,-8%,-23%,/,/
COc1ccccc1CCNC(=O)c1cc2ccccn2n1,?,/,-30%,?,/,/
SMILES,IkB sig inh,FLuc inh,p53ts 32C tox,p53ts 39C tox,Caspase-7 inhib,Caspase-1 inhib
Cc1ccc(NC(=O)CCn2nc(-c3ccccc3)c3ccccc3c2=O)c(C)c1,?,/,8%,-1%,/,/
CC(C)(C)NC(=O)c1ccccc1-c1nc(-c2ccccc2Cl)no1,2%,20µM*,-18%,-22%,1%,-3%
COCCNC(=O)c1cccc(Nc2nc3ccccc3n3nnnc23)c1,1%,/,5%,-7%,/,/
Cc1ccc(Nc2cccccc2=O)cc1,-2%,25µM*,-19%,-19%,0%,-2%
Cc1cc(C(=O)COC(=O)c2n[nH]c3ccccc23)c(C)n1C,?,13µM*,2.5µM*,3.2µM*,-3%,0%
CCCC(CCC)C(=O)NCCN1CCOCC1,-1%,4%,-6%,7%,0%,0%
COc1cccc(C(=O)Cn2c(=N)n(C)c3ccccc32)c1,?,1.3µM*,3.2µM*,5µM*,-5%,1%
COc1cc2oc(=O)c(CC(=O)NCc3ccc(OC)c(OC)c3)c(C)c2cc1Cl,0%,/,-1%,-12%,/,/
COc1ccc(C(=O)COc2cccc(NC(=O)c3ccco3)c2)cc1,/,/,-5%,6%,/,/
c1ccc(OCc2nc3ccccc3s2)cc1,?,13µM*,-15%,0%,-1%,1%
O=C(NC1=NCCS1)C1COc2ccccc2O1 (configuration not stated),?,2µM*,13µM*,13µM*,-1%,0%
COc1ccc(NS(=O)(=O)c2ccc3c(c2)[C@H]2C=CC[C@H]2[C@@H](c2ccc(C(=O)O)cc2)N3)cc1,6%,/,6%,5%,/,/
CCCN(CCC)CCCNC(=O)c1cc2c(=O)oc3ccc(C)cc3c2s1,-1%,/,4%,-1%,/,/
Cc1ccc2nc(-c3ccc(NC(=O)c4ccco4)cc3)[nH]c2c1,-3%,5µM*,-20%,-13%,-3%,-7%
CCOc1ccc(-c2cc(CCCC(=O)NCCCOC)no2)cc1,?,16µM*,?,-28%,-1%,0%
CN1CCN(C(=O)c2ccc(Cl)c(S(=O)(=O)N3CCCCC3)c2)CC1,1%,0%,1%,-7%,0%,0%
COc1ccc(NC(=O)CSc2nccn2-c2ccccc2)cc1,0%,-5%,-29%,4%,0%,2%
N#Cc1c(-n2ncnc2-c2ccc(F)cc2)sc2c1CCCCC2,?,/,13µM*,13µM*,/,/
Cc1ccc(-n2ncc(C(=O)NCCN3CCC(Cc4ccccc4)CC3)c2C2CCN(C(=O)OC(C)(C)C)CC2)cc1,?,/,?,7.9µM*,/,/
Fc1ccc(CNc2ccc(CNc3ncn[nH]3)cc2)cc1,0%,0%,4%,-2%,-1%,1%
O=C(c1cccs1)N1CCn2c1nc1ccccc12,0%,16µM*,?,?,1%,0%
CCc1ccc(Nc2cc(C)nc3nc(Cc4ccc(Cl)cc4)nn23)cc1,?,/,-12%,20µM*,/,/

# Screens deposited in PubChem BioAssay by National Center for Advancing Translational Sciences (NCATS).
